Source: PubChem BioAssay
In the library only some 4% were active in any assay of this set; here they are far more common.
Anthrax LF inh2: inhibitors of Bacillus anthracis lethal factor protease | P15917 | multiplex microsphere protease cleavage assay, LF | inhibition, % at 10 µM | 360,000 compounds, 0.12% hits; further: plate controls were buffer without enzyme for full effect and enzyme alone for no effect
Target sequence (P15917 whole entry, looked up): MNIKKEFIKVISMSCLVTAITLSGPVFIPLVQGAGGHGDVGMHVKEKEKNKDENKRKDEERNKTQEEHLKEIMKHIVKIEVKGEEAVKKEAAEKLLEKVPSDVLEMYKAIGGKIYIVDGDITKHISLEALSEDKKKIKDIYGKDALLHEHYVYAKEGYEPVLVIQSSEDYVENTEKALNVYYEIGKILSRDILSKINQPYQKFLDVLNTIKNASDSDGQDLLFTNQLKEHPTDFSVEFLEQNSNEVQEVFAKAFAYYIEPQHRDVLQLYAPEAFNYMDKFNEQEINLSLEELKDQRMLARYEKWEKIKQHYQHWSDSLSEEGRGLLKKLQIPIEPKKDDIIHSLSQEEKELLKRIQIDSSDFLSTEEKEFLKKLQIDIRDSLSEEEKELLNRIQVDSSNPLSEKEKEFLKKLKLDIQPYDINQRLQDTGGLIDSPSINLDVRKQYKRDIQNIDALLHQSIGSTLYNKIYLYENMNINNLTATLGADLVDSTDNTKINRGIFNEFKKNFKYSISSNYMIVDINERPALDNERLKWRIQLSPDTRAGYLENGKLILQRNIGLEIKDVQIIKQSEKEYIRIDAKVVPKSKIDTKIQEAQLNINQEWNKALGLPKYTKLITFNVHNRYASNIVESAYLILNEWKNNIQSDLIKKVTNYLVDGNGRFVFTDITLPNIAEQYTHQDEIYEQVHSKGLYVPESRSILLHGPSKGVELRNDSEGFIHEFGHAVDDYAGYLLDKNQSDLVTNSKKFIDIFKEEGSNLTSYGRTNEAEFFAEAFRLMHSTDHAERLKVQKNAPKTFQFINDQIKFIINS
DUSP3 inh: inhibitors of human VHR1 phosphatase (DUSP3); P51452; recombinant VHR phosphatase, pNPP absorbance; inhibition, % at 13.3 µM; 290,000 compounds, 0.52% hits; AID 1654; in the data active means inhibition above about 50%
Bead autofluor: counter-screen for toxin protease inhibitors: compound fluorescence; compound autofluorescence counterscreen, microsphere flow cytometry; active compounds read high; fluorescence intensity (test concentration not listed); 360,000 compounds, 3.1% hits; in the data active means fluorescence intensity above about 16000; inconclusive means no clear call, values can overlap the other calls
BoNT A protease: BoNT A light chain protease inhibition | multiplex microsphere protease substrate cleavage, flow cytometry | 360,000 compounds, 0.17% hits | inhibition, % at 10 µM | AID 588499; further: plate controls were buffer without enzyme for full effect and enzyme alone for no effect
BoNT-F LC inh: blocks Botulinum neurotoxin F light chain protease. 360,000 compounds, 0.22% hits. AID 588497. inhibition, % at 10 µM. Multiplex microsphere protease cleavage assay, flow cytometry; in the data active means inhibition above about 35%, passing the limit was not always enough; inconclusive means no clear call, values can overlap the other calls; further: plate controls were buffer without enzyme for full effect and enzyme alone for no effect
MazF activator: increases E. coli MazEF RNase cleavage of RNA; P0AE70; 350,000 compounds, 0.32% hits; activation, % at 20 µM; FAM/BHQ RNA-DNA oligo cleavage fluorescence, 5 h; in the data active means activation above about 50%
An asterisk follows results filed as active; i = inactive; ? = inconclusive; . = no result shown. Unless noted, no stated cut-off is given here; in the data, active means inhibition above about 30%; inconclusive means no clear call, values can overlap the other calls; inactive means below that.

SMILES	Anthrax LF inh2	DUSP3 inh	Bead autofluor	BoNT A protease	BoNT-F LC inh	MazF activator
Cn1c(-c2ccccc2)n[nH]c1=S	-5	24	5761	0	2	-1
CC1(C)CC(NS(=O)(=O)c2ccc(S(=O)(=O)N3CCOCC3)cc2)CCO1 (stereo not drawn)	-5	24	19550*	-1	-1	0
CCOC(=O)CSC1=C(C#N)C(c2ccccc2Cl)C(C(=O)OC)C(=O)N1 (stereo not drawn)	2	15	20786*	5	10	-8
COc1ccccc1NC(=O)NCCCl	-3	4	5421	-1	-6	4
COc1cc(OC)c(NC(=O)c2cc3ccccc3cc2O)cc1Cl	4	.	2789	0	-2	13
CNC(=O)COc1ccccc1C(=O)Nc1ccc2c(c1)oc1ccccc12	-1	55*	16632*	-1	-5	-36
COc1ccc(NC(C)C(=O)Nc2ccc(C#N)cc2)cc1Cl (stereo not drawn)	-2	-1	22894*	?	-5	1
CC(C)(C)NC(=O)CN(C(=O)C(=O)Nc1ccc2c(c1)OCCO2)C1CC1	-4	28	3312	2	4	2
O=C(Nc1ccccc1)c1cc(Cl)nc2ccccc12	0	-4	2241	0	0	3
COc1ccc(-c2nc(-c3ccc(Br)cc3)no2)c(OC)c1	6	-3	19523*	1	-2	-32
COc1ccc(CNC(=O)Cc2c[nH]c3ccccc23)cc1OC	7	.	4107	-3	-6	7
COc1ccc(N(C(=O)c2cccnc2)S(=O)(=O)c2ccccc2)cc1	0	13	2686	0	4	1
CN(C)CCOC(C1CCCCC1)C1CCCCC1	-6	24	24587*	-3	-4	8
O=C1c2cccnc2C(O)N1C1CCCCC1 (stereo not drawn)	-1	-16	23226*	-3	-4	-6
CCCCCc1c(C)nc(NCc2ccccc2)[nH]c1=O	-14	15	20180*	?	10	8
CSc1nnc(-c2nnc(SC)n2-c2ccccc2)n1-c1ccccc1	-1	-12	16237*	0	0	2
COc1cccc(-c2nc(NC(C)C)c3ccccc3n2)c1O	-6	14	24838*	-4	-7	0
O=C(Nc1ccccc1)OC1CCS(=O)(=O)C1 (stereo not drawn)	0	1	9471	-1	-9	2
CN(C)CCNC(=S)Nc1cccc(Cl)c1	-1	13	23002*	-1	-2	8
CCOC(=O)CSc1nc2cc(C(=O)NCc3ccco3)ccc2c(=O)n1-c1ccc(F)cc1	-1	-4	10150	0	10	-16
O=C(/C=C/c1ccccc1)CC(O)(c1ccccc1)C(F)(F)C(F)F (stereo not drawn)	6	29	5535	-1	-5	9
COc1ccc(C(C(=O)NC2CCCCC2)N(C(=O)c2sc(C)nc2C)c2ccccc2)cc1 (stereo not drawn)	-2	10	2785	0	-1	0
Clc1ccc(N=c2ssnc2Cl)nc1	7	61*	4455	0	-5	9
CCn1c(=O)c(C(=O)NCc2ccc(Cl)cc2)c(O)c2ccccc21	4	9	3888	1	?	7
O=C(c1cc(-c2cccs2)on1)N1CCN(c2ccc(F)cc2)CC1	-6	-1	21562*	-4	-4	-3
SMILES	Anthrax LF inh2	DUSP3 inh	Bead autofluor	BoNT A protease	BoNT-F LC inh	MazF activator
Cn1c(=O)c2c(ncn2Cc2cccc(Cl)c2)n(C)c1=O	6	14	10077	0	-3	-8
COc1c2ccoc2nc2c(OC)c(O)ccc12	-4	21	4392	1	-4	9
O=C(NCc1cccc(Cl)c1)c1cccc(S(=O)(=O)N2CCCCC2)c1	-6	.	8792	0	5	9
O=C(CC(O)(c1ccccc1)C(F)(F)C(F)F)c1cccs1 (stereo not drawn)	-1	18	20372*	?	-4	3
COC(=O)[C@H]1C[C@@]2(O)CN(S(=O)(=O)c3ccc(C)cc3)C[C@@]2(OC(=O)NCc2ccc(OC)c(OC)c2)C[C@H]1C(=O)OC	-3	.	3763	0	-3	8
CC1=NN(C(=O)c2ccccc2Cl)C(O)(c2cccnc2)C1 (stereo not drawn)	-8	9	4330	1	-4	-10
CCN(CC)S(=O)(=O)c1ccc(C(=O)OCCN2C(=O)c3cccc4c(N5CCOCC5)ccc(c34)C2=O)cc1	28	-2	7204	35*	20	i
C/C(=N\NC(=O)CC1N=C(Cc2ccccc2)NNC1=O)c1ccccc1 (stereo not drawn)	-3	16	4734	-1	0	6
Cc1cccc2cc(-c3ccccc3)c(-c3ccccc3)c[n+]12	8	12	5605	38*	-46	23
Cc1cc(C(F)F)n2nc(C(=O)Nc3ccccc3Br)nc2n1	-4	14	20530*	0	0	-5
COC(=O)c1ccc(Cl)c(NC(=O)CN2CCOCC2)c1	-1	6	2852	1	-2	-5
CSc1nc(NCc2ccco2)c2sc3nc(C(C)C)c4c(c3c2n1)CC(C)(C)OC4	0	-11	19909*	?	0	19
O=C(CSc1ccc2ccccc2n1)N1CCC(c2noc3ccc(F)cc23)CC1	0	12	22244*	-8	-10	-1
O=C(c1ccc(Cl)c(S(=O)(=O)N2CCCCCC2)c1)N1CCN(CCO)CC1	1	6	5034	-2	-12	-16
O=C(CNC(=O)Cc1ccccc1)NCC(=O)N1CCCCC1	0	-2	6083	1	-3	1
FC(F)(F)c1cccc(Cn2nnnc2-c2cccc(C(F)(F)F)c2)c1	0	19	24655*	?	-8	-5
Cc1ccc(S(=O)(=O)N2C(=O)CCC2C(=O)N2CCCCC2)cc1 (stereo not drawn)	-18	52*	4194	0	?	12
O=C(c1ccc(Cl)cc1)c1oc2ccccc2c1CS(=O)(=O)c1ccccc1	-4	-1	22160*	0	1	-4
CC(Sc1nnnn1-c1ccccc1)C(=O)Nc1ccc(N2CCN(C)CC2)cc1 (stereo not drawn)	-13	-6	4792	2	-51	2
CCOC(=O)c1[nH]c2ccccc2c1NC(=O)c1ccc2c(c1)OCO2	-2	-8	4487	0	-4	-1
CC(=O)Nc1nnc(SCc2cc(=O)c(OC(=O)c3ccccc3)co2)s1	10	22	4975	22	3	1
CCC(CO)NCc1ccc(Br)cc1 (stereo not drawn)	0	5	2644	0	-5	-8
O=C(NCCc1ccccc1)NC(Cc1ccccc1)C(=O)O (stereo not drawn)	-15	38	3046	2	-2	9
O=C(O)c1ccc(NC2=C(n3nnc4ccccc43)C(=O)c3ccccc3C2=O)cc1	-2	25	3699	-1	11	10
CCc1nc(SCC(=O)NNC(=O)C2CCCCC2)c2ccccc2n1	-2	1	21748*	?	-8	-4
Cc1ccc(C(=O)NC(=S)Nc2ccc3[nH]c(=O)[nH]c3c2)c(C)c1	1	18	4398	0	0	4
Cc1ccc([N+](=O)[O-])cc1-c1[nH]c(-c2ccc(O)c(O)c2)nc1-c1ccccc1	-9	11	16205*	0	-6	17
